SARS PLP yeast – inhibitors of SARS-CoV papain-like protease in yeast; S. cerevisiae expressing SARS-CoV PLpro, growth rescue; Potency, µM (doses to about 32.9 µM), for inactives: top-dose activity, positive = growth rescue, hits mostly activators; 0.19% of 330,000 active; AID 485353; calls by dose curve; further: potency means the concentration at half of the fitted maximal effect; 0% is about no effect; nearly all actives have a fitted effect of over 55% in size
Pf growth 96h – inhibits malaria parasite growth, 96 h; P. falciparum luciferase reporter growth, 96 h; Potency, µM (titrated, usually from 28.7 µM), for the others: at the top dose activity change, negative = inhibition, actives largely listed as inhibitors; 6.9% of 320,000 active; AID 504834; further: potency means the concentration at half of the fitted maximal effect; on the % scale 0 is the no-effect control and ±100 the full control effect
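Two-generation exposure (96 h) targets delayed-death phenotype. Reporter parasites carrying integrated firefly luciferase, in red cells at 2% hematocrit and 0.05% parasitemia final, kept at 37 C, 5% CO2; luminescence loss indicates inhibition.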
Sm TGR inh – inhibitors of Schistosoma mansoni thioredoxin glutathione reductase. purified TGR, DTNB reduction, TNB absorbance 405 nm. Potency, µM (series often up to 114 µM), for the others: top-dose activity change, negative = inhibition, hits mostly inhibitors. 3% of 360,000 active. AID 485364; further: potency means the concentration at half of the fitted maximal effect; on the % scale 0 is the no-effect control and ±100 the full control effect; nearly all actives have a fitted effect of over 60% in size
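Kinetic colorimetric format: TGR-catalysed, NADPH-driven DTNB reduction monitored via TNB absorbance. Enzyme dispensed at 20 nM; compound exposure 15 min at room temperature before reaction start.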
Pf growth 48h – inhibits P. falciparum growth in the first generation, 48 h; 5.9% of 310,000 active; Potency, µM (top dose mostly 28.7 µM), for the others: top-dose activity change, negative = inhibition, hits mostly inhibitors; AID 504832; P. falciparum luciferase growth in erythrocytes, 48 h; further: potency means the concentration at half of the fitted maximal effect; on the % scale 0 is the no-effect control and ±100 the full control effect
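Compounds are pin-transferred into medium, infected erythrocytes (2% hematocrit, 0.1% parasitemia final) are added, and plates sit one parasite generation at 37 C in 5% CO2. Detection reagent is then added and luminescence measured.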
HCV inh – blocks hepatitis C virus; Huh7.5.1 HCVcc-Cre infection, luciferase reporter, 44 h; AID 651820; Potency, µM (top dose mostly 41.8 µM), for the others: at the top dose activity change, negative = inhibition, actives largely listed as inhibitors; 3.4% of 340,000 active; further: potency means the concentration at half of the fitted maximal effect; on the % scale 0 is the no-effect control and ±100 the full control effect
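Reporter virus HCVcc-Cre (~0.5 moi) infects cells exposed to compound; seeding density 1,000 cells/well with 4 h settling beforehand. Luminescence, 15 sec read, taken 44 h post-infection following a 15 min RT substrate incubation.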
HCMV inh – blocks human cytomegalovirus replication | HFF cells, HCMV-luciferase reporter, 72 h; active compounds read low | activity change, negative = inhibition, % at 57.5 µM | AID 1259415 | 4.5% of 410,000 active; in the data active means activity change below about -60%; inconclusive means no clear call, values can overlap the other calls; inactive means above about -39%; further: on the % scale 0 is the no-effect control and ±100 the full control effect
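Compounds were evaluated in HFFs infected with an HCMV luciferase reporter virus (MOI 1 PFU/cell). Luciferase in lysates collected 72 h post infection served as the replication measure.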
The depositor's hits bear a star; ? = inconclusive; . = no result shown; [ ] = another dose, or the depositor's remark. Only some compounds are listed: those with a hit (about 15% of all), similar ones and a draw of the others. Unless noted, the call rests on the fitted dose curve; in most records, active means well fitted curve in the direction sought with a large enough effect; inconclusive means small, poorly fitted or top-dose-only effect, or another doubt; inactive means no such curve, though single readings can be large; an effect the other way counts as inactive or inconclusive.

SMILES | SARS PLP yeast | Pf growth 96h | Sm TGR inh | Pf growth 48h | HCV inh | HCMV inh
c1ccc(-c2ccc(CN3C[C@@H]4C(c5ccccc5)C5(c6cccnc6)CC4(C5)[C@H]3c3ccccc3)cc2)cc1 (some centres not stated) | -1% | 4.1µM* | ? | 2.9µM* | -1%[8.37 µM] | -17
CC(=O)C1C(=O)c2c(cccc2[N+](=O)[O-])C1=Nc1ccccc1C (configuration not stated) | 1% | 0.0037µM* | 0% | . | . | ?
Cc1cc(C(=O)COc2cccc([N+](=O)[O-])c2)c(C)n1C1CC1 | -3% | 63% | -35% | 148% | 11µM* | ?
CC[C@]12c3[nH]c4ccc(OC)cc4c3CCN1C(=O)C(CC(=O)NC(C)(C)C)C[C@@H]2C(=O)N1CCN(C(=O)c2ccco2)CC1 (some centres not stated) | 10% | . | . | . | -2% | -11
COc1cccc(CNCc2ccco2)c1O | 12% | 12µM* | -25% | 0% | 30% | -11
Cc1ccc2nc3c(cc(C#N)c(=O)n3CC3CCCO3)c(=O)n2c1 (configuration not stated) | -3% | 8%[5.75 µM] | ? | 5% | . | .
CC1(C(=O)Nc2ccc3c(c2)OCO3)CCN1C(=O)Cc1ccc(-c2ccccc2)cc1 (configuration not stated) | . | . | . | . | . | -81*
Cn1c(/C=N/Nc2nc3ccccc3[nH]2)nc2ccccc21 | -18% | ? | -4% | -17% | ? | -83*
COc1ccccc1C(CNC(=O)c1ccc(NS(=O)(=O)c2ccc(F)c(C)c2)cc1)N(C)C (configuration not stated) | 5% | ? | 4% | ? | 3% | ?
O=C(NCc1ccccc1)C1=CN2CCN(Cc3cccc(Cl)c3)C(=O)N=C2O1 | . | . | . | . | . | -1
Oc1ccccc1-c1n[nH]c(-c2ccccc2O)n1 | . | . | . | . | ? | -96*
COC(=O)c1c(-c2ccccc2)oc2c1C(OCCO)CCC2 (configuration not stated) | . | . | . | . | . | -5
Cn1cnc([N+](=O)[O-])c1S(=O)(=O)c1cccc(Cl)c1 | -40% | ? | 0.28µM* | -43% | ? | 31
N#C/C(=C/c1ccc(F)cc1)c1nnc(NC(=O)c2ccccc2)s1 | -1% | 7% | 5% | 18% | 6% | 9
CCCCCCN(C(=O)CCCCCN1C(=O)NC(c2ccc(C(C)(C)C)cc2)C(C(=O)OCc2ccccc2)=C1C)C(C(=O)NCCCC)c1ccc(OCC(=O)OC)c(C(=O)OC)c1 (configuration not stated) | 0% | 2.1µM* | 1% | 2.1µM* | . | .
Cc1ccc(S(=O)(=O)N2CCOCC2)cc1C(=O)OCCOc1cccc(Cl)c1 | -6% | 10µM* | 1% | ? | ? | ?
CN(C)C(=S)Oc1ccccc1C1(C)OCCO1 | . | . | . | . | . | 11
Cc1nc(-c2ccccn2)nc(N2CCOCC2)c1Cl | 2% | 2.3µM* | 3% | ? | -3% | -11
Cc1ccc(-n2ncc(C(=O)NCCc3ccsc3)c2C2CCN(C(=O)OC(C)(C)C)CC2)c(C)c1 | . | . | -1% | . | . | 0
COc1ccc(NC(=O)CN2CCN(S(=O)(=O)c3ccc(Cl)cc3)CC2)cc1Cl | -1% | ? | 5% | ? | -4% | 47
COc1ccc(-c2cc(C(=O)N3CCN(C(c4ccccc4)c4ccccc4)CC3)no2)cc1OC | -7% | -7% | 5% | 7.4µM* | ? | 6
CC(C)C[C@H](NS(=O)(=O)c1ccc(F)cc1F)C(=O)N1CCC[C@H]1C(=O)NCc1ccccc1 | . | . | . | . | . | -3
COc1ccccc1NC(=O)C1=C(C)Nc2nc(SCC(=O)c3ccc(C)cc3)nn2C1c1ccc(F)cc1 (configuration not stated) | . | . | 4% | . | . | 8
O=C(NCCSCc1ccco1)c1ccc(CN2CCOCC2)cc1 | 2% | 58% | 1% | . | 7% | 43
CCOc1ccc2[nH]c(=O)c(CN(CCCN3CCOCC3)C(=O)Nc3ccc(F)cc3)cc2c1 | . | . | . | . | -1% | -15

Compound activity as filed in PubChem BioAssay.
